A short description of this experiment: InCell qHTS Assay for Inhibitors of the mTORC1 Signaling Pathway in MEF (Tsc2-/-, p53-/-) Cells: Hit Validation.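 Also: phospho-S6 Ser235/236 signal normalized to propidium iodide cell count per well; nearly all actives have a fitted effect of over 75% in size.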 Particulars: phospho-rpS6 immunofluorescence, 24 h; activity change, negative = inhibition: at 38.3 µM (top of the series). (qHTS replaces the single test concentration by a dilution series.)

Structures are written as SMILES. Results filed as inconclusive are left out. Activity calls are given as the source filed them. Calls follow the shape of the dose curve; as a rule, active = well fitted inhibition curve with a large enough effect; inconclusive = small, poorly fitted or top-dose-only effect; inactive = no such curve, though single readings can be large or run the other way.

The values below come from PubChem BioAssay AID651791 (National Center for Advancing Translational Sciences (NCATS), 2012).
Potency is read from the fitted curve at half-maximal effect.

In the case of `CCCCS(=O)(=O)c1oc(-c2ccc(F)cc2)nc1S(=O)(=O)c1ccccc1`, the Potency was 2.07 µM (active).

Consider `Cc1nc2scc(C)n2c(=O)c1S(=O)(=O)Nc1ccc(N2CCOCC2)c(Cl)c1`, for which the activity change, negative = inhibition was -100%.

Consider `Cc1ccccc1NC(=O)Cn1cc(C(=O)c2cccs2)c2ccccc21`, for which the activity change, negative = inhibition is -100%.

As to `CCOc1cc(-c2nnc(SCC(=O)NCc3ccccc3)nc2-c2ccc(OC)c(OCC)c2)ccc1OC`, the activity change, negative = inhibition was -100%.

Consider `COc1ccc2nc(NC(=O)c3nc(S(=O)(=O)Cc4ccccc4)ncc3Cl)sc2c1`, for which the Potency was 1.65 µM (active).

Consider `CCOC(=O)Cc1ccc(NC(=O)n2ncc3cc(Cl)ccc32)cc1`, for which the activity change, negative = inhibition was -100%.

For the compound `O=C(Nc1ccc2nc(SCC(=O)N3CCCc4ccccc43)sc2c1)c1ccccc1F`, the activity change, negative = inhibition is -100%.

With `COc1ccccc1N1CCN(C(=O)c2cnc(N3CCCCC3)c3ccccc23)CC1`, the activity change, negative = inhibition is -100%.

Regarding `CCOc1ccc(N(Cc2ccccc2)C(=O)c2nc(S(C)(=O)=O)ncc2Cl)cc1`, the Potency was 2.93 µM (active).

In the case of `CCS(=O)(=O)c1ncc(Cl)c(C(=O)N(Cc2ccccc2)Cc2ccco2)n1`, the Potency is 3.69 µM (active).

On to `Cc1cccc(Cn2cc(C(=O)Nc3ccc(F)c(C(F)(F)F)c3)ccc2=O)c1`, for which the activity change, negative = inhibition was -100%.

Regarding `COc1ccc(N2CC(c3nc(-c4cc(OC)c(OC)c(OC)c4)no3)CC2=O)cc1Cl` (configuration not stated), the activity change, negative = inhibition is -100%.

For `COc1ccc(OC)c(NC(=O)c2nnn(CC(=O)Nc3ccc(C(C)C)cc3)c2N)c1`, the activity change, negative = inhibition is -100%.

Consider `CCOc1ccc(CCNC(=O)CCc2c(C)nc3cc(-c4ccccc4OC)nn3c2C)cc1`, for which the activity change, negative = inhibition is -100%.

`CS(=O)(=O)c1ncc(Cl)c(C(=O)N(Cc2ccc(Cl)cc2)Cc2ccco2)n1`: the Potency was 3.29 µM (active).

In the case of `Cc1cccc(N2CCN(c3ncnc4c3nc3n4CCCCC3)CC2C)c1` (configuration not stated), the Potency was 5.85 µM (active).

Regarding `Cc1cccc(Nc2ncc(NC(=O)c3cccc(F)c3)c(Nc3cccc(C)c3)n2)c1`, the activity change, negative = inhibition was -100%.

On to `CCC(C)Sc1oc(-c2ccco2)nc1S(=O)(=O)c1ccc(C)cc1` (configuration not stated), for which the activity change, negative = inhibition is -100%.

As for `O=C(NCc1ccc(F)cc1)c1ccc2c(Cl)c3c(nc2c1)CCCC3`, the activity change, negative = inhibition is -100%.

On to `CCCc1oc2ccc(NS(=O)(=O)c3ccc(OCC)cc3)cc2c1C(=O)OCC`, for which the activity change, negative = inhibition is -100%.

Take `COc1ccc(NC(=O)Cn2c(=O)n(-c3ccccc3)c(=O)c3ccc(C(=O)NCc4ccc5c(c4)OCO5)cc32)cc1`: the activity change, negative = inhibition is -21.2%.

For `COc1ccc(S(=O)(=O)N(Cc2nc(-c3cccc(C)c3)no2)C2CCCCC2)cc1`, the activity change, negative = inhibition was -100%.

As to `CCCCC1CCC(C(=O)N2CC(=O)Nc3ccc(Cl)cc3C2c2ccc(F)cc2)CC1` (configuration not stated), the activity change, negative = inhibition was -100%.

On to `CCN(Cc1nc(-c2ccc(OC)cc2)oc1C)S(=O)(=O)c1ccc(Cl)cc1`, for which the activity change, negative = inhibition is -100%.

In the case of `Cc1ccc(NC(=O)CCNS(=O)(=O)c2cccc3nonc23)cc1Cl`, the activity change, negative = inhibition was -100%.

Take `COc1cc(C(=O)NC(c2ccccc2Cl)c2cc(Cl)c3cccnc3c2O)cc(OC)c1OC` (configuration not stated): the activity change, negative = inhibition is -100%.

`CCCCN1C(=O)C(O)(CC(=O)c2ccc(C(C)(C)C)cc2)c2ccccc21` (configuration not stated): the activity change, negative = inhibition was -28.2%.

As to `CCCCOc1cccc(C(=O)N(Cc2cccs2)c2ccc(OC)cc2)c1`, the activity change, negative = inhibition is -3.36%.

`COc1ccc(-c2nc(C)c(CCNC(=O)c3ccccc3Br)s2)cc1OC`: the activity change, negative = inhibition was -100%.

In the case of `CC1CCN(S(=O)(=O)c2ccc(C(=O)Nc3sc4c(c3C(N)=O)CC(C)(C)NC4(C)C)cc2)CC1`, the Potency is 14.7 µM (active).

For `Cc1ccc(O)c(C(CC(=O)NCC2(c3ccccc3)CCCC2)c2ccccc2)c1` (configuration not stated), the activity change, negative = inhibition is -100%.

For `COc1cccc(-n2c(-c3ccco3)nc3c(cnn3-c3ccc(C)cc3)c2=O)c1`, the activity change, negative = inhibition was -100%.

For `CCOc1ccc(/C=C/c2nc(C#N)c(NCc3ccccc3)o2)cc1`, the activity change, negative = inhibition was -100%.

As to `CC(C)Oc1ccc(CNC(=O)c2ccc3nc(SCc4ccc(F)cc4)n(C)c3c2)cc1`, the activity change, negative = inhibition was -100%.

On to `CCCCN(C)CCNC(=O)c1cc2c(=O)n(C)c3ccccc3c2n1C`, for which the activity change, negative = inhibition was -100%.

As for `CCOC(=O)c1c(C)n(-c2ccccc2)c2ccc(OC(=O)c3ccccc3)cc12`, the activity change, negative = inhibition was -100%.

Regarding `CC1=Nc2cc(C(=O)NC(C)C)ccc2Sc2ccc(C)cc21`, the activity change, negative = inhibition is -100%.

For `Cc1cc(C)c(-c2n[nH]c3c2C(c2ccccc2F)N(Cc2ccco2)C3=O)c(O)c1` (configuration not stated), the activity change, negative = inhibition is -100%.

`CCOc1ccc(NC(=O)N(Cc2c[nH]c3ccccc23)C2CCCCCC2)cc1`: the activity change, negative = inhibition was -100%.

With `CC1=Nc2cc(C(=O)NC3CCCCC3)ccc2Sc2ccc(Cl)cc21`, the activity change, negative = inhibition is -100%.

As to `CC1=Nc2cc(C(=O)NCCc3ccc(Cl)cc3)ccc2Sc2ccc(C)cc21`, the activity change, negative = inhibition was -100%.

With `COCCCNc1ncnc2c1cnn2-c1ccc(F)cc1`, the activity change, negative = inhibition was -100%.

In the case of `Cc1cccc(NC(=O)c2nc(S(C)(=O)=O)ncc2Cl)c1`, the Potency is 5.21 µM (active).

With `COc1cc(Nc2nc(SCC(=O)c3ccc(Cl)c(Cl)c3)nc3ccccc23)cc(OC)c1`, the activity change, negative = inhibition is -16.4%.

As for `CCOC(=O)c1cnc2c(ccc3ccccc32)c1Nc1ccc(OC)cc1OC`, the activity change, negative = inhibition is -100%.

For the compound `CSc1ccc(CCNC(=O)C(C)n2nc(C)c3sc4ccccc4c3c2=O)cc1` (configuration not stated), the activity change, negative = inhibition was -100%.

For `COc1cc(NC(=O)CSc2ccc(-c3ccccn3)nn2)cc(OC)c1`, the activity change, negative = inhibition is -100%.
